High-throughput results (PubChem BioAssay)
Sampled rows, rich in hits. Any-hit rate of the full collection: about 19%.
Cycloheximide cs: affects cycloheximide protein synthesis inhibition readout, counter-screen; cell reporter, cycloheximide protein synthesis inhibition counterscreen; max response, %; 12% of 300,000 active; in the data active = max response mostly above about 13%, no sharp cut-off; inactive = mostly below about 14%; also: read at 38.3 µM for the half of the compounds with a filed dose
Pf growth 96h: P. falciparum growth inhibition at 96 hour, primary screen for plastid delayed-death inhibitors; Potency, µM (doses to about 28.7 µM), actives largely listed as inhibitors; 6.9% of 320,000 active; P. falciparum luciferase reporter growth, 96 h
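Erythrocytes infected with luciferase-expressing P. falciparum were dispensed at 2% hematocrit and 0.05% parasitemia (final), then incubated with compounds 96 hours at 37 C in 5% CO2. Luminescence after detection reagent addition reported growth.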
Pf growth 48h: P. falciparum growth inhibition at 48 hours (one generation) | Potency, µM (series often up to 28.7 µM), hits mostly inhibitors | P. falciparum luciferase growth in erythrocytes, 48 h | 5.9% of 310,000 active
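In quantitative HTS format, infected erythrocytes bearing luciferase-reporter parasites were treated for a single generation at 37 C. Luminescence after adding detection reagent served as the growth measure.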
Shiga inhibitor: inhibitors of Shiga toxin in Vero cells | AID 2315 | inhibition, % at 38.7 µM | Vero cells, Shiga toxin protein synthesis inhibition reporter | 9.2% of 290,000 active; in the data active = inhibition mostly above about 28%, no sharp cut-off; inactive = mostly below about 43%
AMA1 RON2 block: inhibitors of Plasmodium falciparum AMA1-RON2 interaction | AlphaScreen AMA1-biotinylated RON2 peptide binding | Potency, µM (top dose mostly 58.2 µM), usual class: inhibitors | 0.2% of 360,000 active | AID 720542; also: nearly all actives have a fitted effect of over 45% in size
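AMA1 (3D7) with his tag at 25 nM final met compounds first, then biotinylated RON2 peptide at 25 nM; detection used donor plus acceptor beads, 10 µg/mL apiece, read by AlphaScreen after 30 min at room temperature.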
SARS PLP yeast: inhibitors of SARS-CoV papain-like protease in yeast; S. cerevisiae expressing SARS-CoV PLpro, growth rescue; Potency, µM (highest dose often 32.9 µM), usual class: activators; 0.19% of 330,000 active; AID 485353; calls by dose curve; also: nearly all actives have a fitted effect of over 55% in size
A number is an active result; ! = repeats disagree. Unless noted, calls follow the shape of the dose curve; as a rule, active = well fitted curve in the direction sought with a large enough effect; inconclusive = small, poorly fitted or top-dose-only effect, or another doubt; inactive = no such curve, though single readings can be large; an effect the other way counts as inactive or inconclusive.

Screening CC1C(=O)N(Cc2cn(Cc3ccco3)nn2)CCS(=O)(=O)N1Cc1ccc(-c2ccc(Cl)cc2)cc1 (stereo not given) returned AMA1 RON2 block inactive.
Screening NNC(=O)COc1ccc(-c2nccc(-c3ccc(F)cc3)n2)cc1 returned Cycloheximide cs inactive, Pf growth 96h 11.7µM, Pf growth 48h inconclusive, Shiga inhibitor inactive, AMA1 RON2 block inactive and SARS PLP yeast inactive.
`Cc1cc(C)cc(OCCn2nnc3ccccc32)c1` gave Cycloheximide cs 46.6, Pf growth 96h inconclusive, Pf growth 48h inactive, Shiga inhibitor 57.7, AMA1 RON2 block inactive and SARS PLP yeast inactive.
`CCOC(=O)CNC(=O)CSc1nc(N)cc(N)n1` gave Cycloheximide cs inactive, Pf growth 96h 10.4µM, Pf growth 48h inactive, Shiga inhibitor inactive, AMA1 RON2 block inactive and SARS PLP yeast inactive.
Screening COc1ccc(C(=O)Nc2c(N)nc(SCC(=O)Nc3ccc(NC(C)=O)cc3)[nH]c2=O)cc1 returned Cycloheximide cs inactive, Pf growth 96h 2.62µM, Pf growth 48h 10.4µM, Shiga inhibitor inactive, AMA1 RON2 block inactive and SARS PLP yeast inactive.
`O=C(NC(=C(Cl)Cl)S(=O)(=O)c1ccc(Cl)cc1)c1ccccc1` gave Cycloheximide cs 57, Pf growth 96h inactive, Pf growth 48h inactive, Shiga inhibitor 90, AMA1 RON2 block inactive and SARS PLP yeast inactive.
Screening COc1ccc(CNC(=O)[C@H](CCSC)NC(=O)N2CCn3c2nc2ccccc23)cc1 returned Cycloheximide cs inactive, Pf growth 96h inactive, Pf growth 48h inconclusive, Shiga inhibitor inactive, AMA1 RON2 block inactive and SARS PLP yeast inactive.
C/C(=N/NS(=O)(=O)c1ccc(Br)cc1)c1cccc(NC(=O)C2CC2)c1 was read as AMA1 RON2 block inactive.
`CC1(Cc2cc(Cl)ccc2C(F)(F)F)C(=O)Nc2c(Cl)cccc21` (stereo not given) gave AMA1 RON2 block inactive.
Screening CCN(CC)C(=O)[C@H]1C[C@H](CC(=O)NCCCOC)C(=O)N2CCc3c([nH]c4cc(CCC(=O)N(C)C)ccc34)[C@]12C returned AMA1 RON2 block inactive and SARS PLP yeast inactive.
`O=C(O)C1=NN(c2cc(Cl)c(S(=O)(=O)O)cc2Cl)C(=O)C1` gave AMA1 RON2 block 2.82µM.
Screening Cc1cc2c(cc(C(=O)OC(C(=O)NCC3CCCO3)C(C)C)n2C)o1 (stereo not given) returned Cycloheximide cs 15, Pf growth 96h inconclusive, Pf growth 48h inactive, Shiga inhibitor inactive, AMA1 RON2 block inactive and SARS PLP yeast inactive.
`NC1=Nc2ccccc2Oc2ccccc21` gave Cycloheximide cs inactive, Pf growth 96h inconclusive, Pf growth 48h inactive, Shiga inhibitor inactive, AMA1 RON2 block inactive and SARS PLP yeast inactive.
For O=[N+]([O-])c1ccc(Nc2nc(N/N=C\c3ccc4c(c3)OCO4)nc(N3CCCCC3)n2)cc1 the results were Cycloheximide cs inactive, Pf growth 96h 2.6µM, Pf growth 48h 2.1µM, Shiga inhibitor inactive, AMA1 RON2 block inactive and SARS PLP yeast inactive.
For CC1=NN(C(=O)COc2ccccc2C)C(O)(c2ccc(Cl)cc2)C1 (stereo not given) the results were Cycloheximide cs inactive, Pf growth 96h inconclusive, Pf growth 48h inactive, Shiga inhibitor inactive, AMA1 RON2 block inactive and SARS PLP yeast inactive.
`Cc1ccc([N+](=O)[O-])c(OCc2ncc(Cl)n2C)c1` gave Cycloheximide cs 39, Pf growth 96h inactive, Pf growth 48h inactive, Shiga inhibitor 72, AMA1 RON2 block inactive and SARS PLP yeast inactive.
`COCCN(C(=O)COC(=O)C12CC3CC(CC(C3)C1)C2)c1c(N)n(Cc2ccccc2)c(=O)[nH]c1=O` gave AMA1 RON2 block inactive.
For Cc1nc(C)c(C(=O)N2CCCC(C(=O)c3cc(F)ccc3F)C2)s1 (stereo not given) the results were Cycloheximide cs inactive, Pf growth 96h 5.86µM, Pf growth 48h inactive, Shiga inhibitor inactive, AMA1 RON2 block inactive and SARS PLP yeast inactive.
For CN(Cc1ccccc1)C(=O)COC(=O)c1ccc(Br)o1 the results were AMA1 RON2 block inconclusive and SARS PLP yeast inactive.
Screening N#Cc1c(NC(=O)C2CC=CCC2C(=O)O)sc2c1CCCCCC2 (stereo not given) returned Cycloheximide cs inactive, Pf growth 96h inactive, Pf growth 48h inactive, Shiga inhibitor inactive, AMA1 RON2 block inactive and SARS PLP yeast inactive.
